Source: the supplement of paper PMC11732987, “Enantioselective OTUD7B fragment discovery through chemoproteomics screening and high-throughput optimisation” (Communications Chemistry, 2025)

Tests used:
Assay in all cases: log2 ratio of Biotin-Ahx-Ub-VS probe labelling (fragment/DMSO); higher = less target engagement (more negative = stronger competition), active = hit call of the paper (q ≤ 0.05, log2 ratio ≤ -1)
Conditions in all cases: compound concentration: 200 uM; treatment time: 3 h
USP42 = target: T1, USP42 (UniProt Q9H9J4)
T1 sequence (whole entry): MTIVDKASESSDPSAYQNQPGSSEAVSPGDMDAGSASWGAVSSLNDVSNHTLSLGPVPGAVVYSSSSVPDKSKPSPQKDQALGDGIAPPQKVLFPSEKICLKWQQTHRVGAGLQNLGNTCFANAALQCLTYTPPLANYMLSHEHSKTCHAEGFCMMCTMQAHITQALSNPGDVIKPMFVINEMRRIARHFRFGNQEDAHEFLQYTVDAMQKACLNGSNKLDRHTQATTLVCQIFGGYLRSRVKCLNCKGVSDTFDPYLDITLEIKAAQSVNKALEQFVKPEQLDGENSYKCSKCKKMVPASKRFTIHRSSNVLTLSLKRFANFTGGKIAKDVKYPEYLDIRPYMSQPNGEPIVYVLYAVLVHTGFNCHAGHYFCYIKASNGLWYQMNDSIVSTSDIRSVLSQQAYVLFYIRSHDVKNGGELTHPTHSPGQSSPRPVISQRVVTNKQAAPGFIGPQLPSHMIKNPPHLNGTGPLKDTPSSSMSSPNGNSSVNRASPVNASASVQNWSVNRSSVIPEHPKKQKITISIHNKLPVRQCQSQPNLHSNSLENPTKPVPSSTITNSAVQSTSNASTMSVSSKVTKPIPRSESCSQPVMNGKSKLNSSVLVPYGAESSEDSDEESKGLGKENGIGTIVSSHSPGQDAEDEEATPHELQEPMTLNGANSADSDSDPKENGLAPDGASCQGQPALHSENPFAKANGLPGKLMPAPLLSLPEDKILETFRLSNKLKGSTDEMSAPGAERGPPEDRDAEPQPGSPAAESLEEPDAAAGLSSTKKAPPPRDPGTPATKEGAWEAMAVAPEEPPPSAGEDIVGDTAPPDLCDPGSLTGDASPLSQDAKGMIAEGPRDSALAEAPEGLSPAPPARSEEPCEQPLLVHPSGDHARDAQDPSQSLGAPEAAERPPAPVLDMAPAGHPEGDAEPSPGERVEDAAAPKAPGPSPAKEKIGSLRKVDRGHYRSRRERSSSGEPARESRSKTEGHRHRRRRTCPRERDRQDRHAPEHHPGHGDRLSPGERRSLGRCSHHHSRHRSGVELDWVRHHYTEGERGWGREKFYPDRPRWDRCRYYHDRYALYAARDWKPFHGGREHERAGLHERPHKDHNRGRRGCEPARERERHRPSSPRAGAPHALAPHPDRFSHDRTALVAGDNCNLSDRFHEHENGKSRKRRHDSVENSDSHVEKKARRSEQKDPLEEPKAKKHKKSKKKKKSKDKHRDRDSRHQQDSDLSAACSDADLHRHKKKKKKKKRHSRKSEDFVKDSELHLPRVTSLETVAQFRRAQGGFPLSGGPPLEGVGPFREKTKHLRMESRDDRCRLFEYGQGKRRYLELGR
Procedure, shortened: (§1)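 HEK293T lysate (495 µg per sample, in Tris/CHAPS/IGEPAL buffer with protease inhibitors) was treated in triplicate with fragment at 200 µM or with DMSO for 3 h. It was then treated with Biotin-Ahx-Ub-VS (0.5 µM final) for 1 h. Labelled DUBs were NeutrAvidin-enriched, digested with LysC and trypsin, and run by diaPASEF LC-MS/MS. Spectronaut label-free quantities were global-median-normalised. Values are average log2 ratios fragment/DMSO by unpaired t-test, using proteins with ≥2 unique peptides.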

USP46 = USP46 (UniProt P62068)
Procedure, shortened: as §1

USP47 = target: T2, USP47 (UniProt Q96K76)
T2 sequence (whole entry): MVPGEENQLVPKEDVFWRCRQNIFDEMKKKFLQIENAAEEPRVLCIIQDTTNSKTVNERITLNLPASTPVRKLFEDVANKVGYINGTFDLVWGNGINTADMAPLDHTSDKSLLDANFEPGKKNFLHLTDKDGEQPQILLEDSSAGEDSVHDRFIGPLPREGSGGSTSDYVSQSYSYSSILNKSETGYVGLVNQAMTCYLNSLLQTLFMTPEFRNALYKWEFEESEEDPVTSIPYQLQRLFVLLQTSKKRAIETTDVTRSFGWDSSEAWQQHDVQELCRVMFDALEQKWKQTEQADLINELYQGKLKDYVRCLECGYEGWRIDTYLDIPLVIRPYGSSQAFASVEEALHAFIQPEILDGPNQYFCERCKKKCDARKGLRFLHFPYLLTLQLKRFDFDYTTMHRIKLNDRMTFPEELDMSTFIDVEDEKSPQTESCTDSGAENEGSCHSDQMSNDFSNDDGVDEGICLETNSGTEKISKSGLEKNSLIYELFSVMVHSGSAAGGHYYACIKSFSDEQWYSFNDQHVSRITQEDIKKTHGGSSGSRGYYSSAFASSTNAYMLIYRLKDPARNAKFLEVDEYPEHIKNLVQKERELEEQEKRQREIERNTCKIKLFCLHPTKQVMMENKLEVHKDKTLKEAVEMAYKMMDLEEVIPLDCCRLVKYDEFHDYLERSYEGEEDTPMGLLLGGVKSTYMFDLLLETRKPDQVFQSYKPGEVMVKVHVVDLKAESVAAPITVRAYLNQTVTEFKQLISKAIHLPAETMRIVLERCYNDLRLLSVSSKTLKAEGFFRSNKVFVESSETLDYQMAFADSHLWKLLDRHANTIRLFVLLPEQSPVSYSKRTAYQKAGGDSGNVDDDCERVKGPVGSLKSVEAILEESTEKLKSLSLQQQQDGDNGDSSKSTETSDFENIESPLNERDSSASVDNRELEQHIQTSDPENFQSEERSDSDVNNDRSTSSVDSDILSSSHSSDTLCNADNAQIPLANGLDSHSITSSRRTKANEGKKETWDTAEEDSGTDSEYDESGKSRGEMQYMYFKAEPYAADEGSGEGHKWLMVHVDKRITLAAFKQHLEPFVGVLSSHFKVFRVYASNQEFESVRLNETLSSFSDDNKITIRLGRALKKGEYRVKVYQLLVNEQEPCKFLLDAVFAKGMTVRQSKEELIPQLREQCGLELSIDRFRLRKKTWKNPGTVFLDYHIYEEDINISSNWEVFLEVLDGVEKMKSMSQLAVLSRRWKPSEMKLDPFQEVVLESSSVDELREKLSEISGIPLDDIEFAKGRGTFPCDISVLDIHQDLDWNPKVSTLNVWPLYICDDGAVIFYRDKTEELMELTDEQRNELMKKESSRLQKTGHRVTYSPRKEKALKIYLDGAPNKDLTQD
Procedure, shortened: as §1

USP48 = target: T3, USP48 (UniProt Q86UV5)
T3 sequence (whole entry): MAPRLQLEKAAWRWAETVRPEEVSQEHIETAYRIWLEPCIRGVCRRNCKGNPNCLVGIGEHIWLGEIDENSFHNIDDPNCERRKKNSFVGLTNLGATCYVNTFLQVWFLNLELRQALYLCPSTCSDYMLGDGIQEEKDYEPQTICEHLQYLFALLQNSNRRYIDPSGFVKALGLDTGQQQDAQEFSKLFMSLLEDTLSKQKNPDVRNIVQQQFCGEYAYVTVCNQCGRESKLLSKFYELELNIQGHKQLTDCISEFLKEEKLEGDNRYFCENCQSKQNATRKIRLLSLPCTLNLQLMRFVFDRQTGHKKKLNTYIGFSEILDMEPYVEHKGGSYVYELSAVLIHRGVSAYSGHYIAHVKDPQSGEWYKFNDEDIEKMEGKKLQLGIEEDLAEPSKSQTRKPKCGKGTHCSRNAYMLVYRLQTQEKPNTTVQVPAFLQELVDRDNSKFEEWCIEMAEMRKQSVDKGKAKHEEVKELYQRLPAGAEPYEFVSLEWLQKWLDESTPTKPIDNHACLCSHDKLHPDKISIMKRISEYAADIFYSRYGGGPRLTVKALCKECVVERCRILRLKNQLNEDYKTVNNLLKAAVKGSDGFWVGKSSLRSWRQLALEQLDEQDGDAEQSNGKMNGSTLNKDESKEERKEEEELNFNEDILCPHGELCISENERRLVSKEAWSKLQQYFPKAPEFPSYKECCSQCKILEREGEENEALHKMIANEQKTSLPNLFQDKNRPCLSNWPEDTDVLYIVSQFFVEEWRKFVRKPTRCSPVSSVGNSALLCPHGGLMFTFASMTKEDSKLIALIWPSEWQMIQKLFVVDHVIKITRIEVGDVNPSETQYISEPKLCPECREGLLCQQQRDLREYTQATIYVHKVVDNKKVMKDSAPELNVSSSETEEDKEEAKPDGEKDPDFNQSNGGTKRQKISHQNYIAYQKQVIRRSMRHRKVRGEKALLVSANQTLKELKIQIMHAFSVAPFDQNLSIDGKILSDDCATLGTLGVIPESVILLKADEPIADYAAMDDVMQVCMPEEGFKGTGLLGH
Procedure, shortened: as §1

USP5 = target: T4, USP5 (UniProt P45974)
T4 sequence (whole entry): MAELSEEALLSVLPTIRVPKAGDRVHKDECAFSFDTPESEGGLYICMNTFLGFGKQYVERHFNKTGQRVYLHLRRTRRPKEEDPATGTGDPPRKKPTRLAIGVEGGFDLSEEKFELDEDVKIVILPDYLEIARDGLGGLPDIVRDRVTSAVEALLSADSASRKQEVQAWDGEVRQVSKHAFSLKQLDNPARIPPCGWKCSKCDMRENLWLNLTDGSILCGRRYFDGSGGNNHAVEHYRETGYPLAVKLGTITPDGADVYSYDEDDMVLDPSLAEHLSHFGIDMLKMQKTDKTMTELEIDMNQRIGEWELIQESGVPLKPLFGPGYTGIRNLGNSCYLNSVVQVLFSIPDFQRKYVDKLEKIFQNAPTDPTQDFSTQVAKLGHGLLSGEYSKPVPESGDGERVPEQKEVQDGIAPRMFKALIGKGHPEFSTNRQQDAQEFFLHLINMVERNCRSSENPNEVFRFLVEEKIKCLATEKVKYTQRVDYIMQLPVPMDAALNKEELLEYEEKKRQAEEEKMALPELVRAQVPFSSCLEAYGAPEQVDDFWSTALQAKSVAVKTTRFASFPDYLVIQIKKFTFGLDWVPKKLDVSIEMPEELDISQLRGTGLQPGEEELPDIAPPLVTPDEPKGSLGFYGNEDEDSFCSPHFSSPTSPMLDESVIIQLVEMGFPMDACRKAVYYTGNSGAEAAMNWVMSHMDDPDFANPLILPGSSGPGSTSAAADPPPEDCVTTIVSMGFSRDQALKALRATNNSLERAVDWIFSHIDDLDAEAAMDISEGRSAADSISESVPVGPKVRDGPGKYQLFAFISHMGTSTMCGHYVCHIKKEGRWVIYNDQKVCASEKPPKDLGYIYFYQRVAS
Procedure, shortened: as §1

USP54 = USP54 (UniProt Q70EL1)
Procedure, shortened: as §1

USP7 = USP7 (UniProt Q93009)
Procedure, shortened: as §1

USP8 = target: T5, USP8 (UniProt P40818)
T5 sequence (whole entry): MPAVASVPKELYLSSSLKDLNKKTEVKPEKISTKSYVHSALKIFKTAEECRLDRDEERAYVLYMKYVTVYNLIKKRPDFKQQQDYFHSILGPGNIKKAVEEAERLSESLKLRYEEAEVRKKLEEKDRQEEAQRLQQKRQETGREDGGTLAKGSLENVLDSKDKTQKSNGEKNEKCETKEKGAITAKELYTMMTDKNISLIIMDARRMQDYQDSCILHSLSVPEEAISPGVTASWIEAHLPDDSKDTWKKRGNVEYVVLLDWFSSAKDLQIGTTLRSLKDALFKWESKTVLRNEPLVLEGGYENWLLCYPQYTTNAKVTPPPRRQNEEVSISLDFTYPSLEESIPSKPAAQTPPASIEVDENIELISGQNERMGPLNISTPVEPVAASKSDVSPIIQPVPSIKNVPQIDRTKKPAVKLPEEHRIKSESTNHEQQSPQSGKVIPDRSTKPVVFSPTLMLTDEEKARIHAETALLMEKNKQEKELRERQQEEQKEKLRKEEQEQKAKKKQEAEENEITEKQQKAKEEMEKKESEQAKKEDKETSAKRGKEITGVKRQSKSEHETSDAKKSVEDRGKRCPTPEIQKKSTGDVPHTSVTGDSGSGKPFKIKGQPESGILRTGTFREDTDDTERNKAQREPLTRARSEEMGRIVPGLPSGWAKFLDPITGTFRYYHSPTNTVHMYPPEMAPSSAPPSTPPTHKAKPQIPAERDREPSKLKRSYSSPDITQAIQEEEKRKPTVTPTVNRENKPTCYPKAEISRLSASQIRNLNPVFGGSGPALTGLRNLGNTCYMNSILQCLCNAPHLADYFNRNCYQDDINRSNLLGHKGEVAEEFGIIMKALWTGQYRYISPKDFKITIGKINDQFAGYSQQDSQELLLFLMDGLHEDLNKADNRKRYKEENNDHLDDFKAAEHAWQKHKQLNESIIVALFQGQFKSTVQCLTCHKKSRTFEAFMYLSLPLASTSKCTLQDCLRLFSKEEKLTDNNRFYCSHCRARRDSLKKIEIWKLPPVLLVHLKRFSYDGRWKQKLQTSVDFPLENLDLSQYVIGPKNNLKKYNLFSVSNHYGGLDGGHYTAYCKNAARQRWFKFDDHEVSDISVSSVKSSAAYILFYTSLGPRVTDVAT
Procedure, shortened: as §1

Measured: log2 ratio of Biotin-Ahx-Ub-VS probe labelling

Sequence of USP7 (Q93009 whole entry, looked up): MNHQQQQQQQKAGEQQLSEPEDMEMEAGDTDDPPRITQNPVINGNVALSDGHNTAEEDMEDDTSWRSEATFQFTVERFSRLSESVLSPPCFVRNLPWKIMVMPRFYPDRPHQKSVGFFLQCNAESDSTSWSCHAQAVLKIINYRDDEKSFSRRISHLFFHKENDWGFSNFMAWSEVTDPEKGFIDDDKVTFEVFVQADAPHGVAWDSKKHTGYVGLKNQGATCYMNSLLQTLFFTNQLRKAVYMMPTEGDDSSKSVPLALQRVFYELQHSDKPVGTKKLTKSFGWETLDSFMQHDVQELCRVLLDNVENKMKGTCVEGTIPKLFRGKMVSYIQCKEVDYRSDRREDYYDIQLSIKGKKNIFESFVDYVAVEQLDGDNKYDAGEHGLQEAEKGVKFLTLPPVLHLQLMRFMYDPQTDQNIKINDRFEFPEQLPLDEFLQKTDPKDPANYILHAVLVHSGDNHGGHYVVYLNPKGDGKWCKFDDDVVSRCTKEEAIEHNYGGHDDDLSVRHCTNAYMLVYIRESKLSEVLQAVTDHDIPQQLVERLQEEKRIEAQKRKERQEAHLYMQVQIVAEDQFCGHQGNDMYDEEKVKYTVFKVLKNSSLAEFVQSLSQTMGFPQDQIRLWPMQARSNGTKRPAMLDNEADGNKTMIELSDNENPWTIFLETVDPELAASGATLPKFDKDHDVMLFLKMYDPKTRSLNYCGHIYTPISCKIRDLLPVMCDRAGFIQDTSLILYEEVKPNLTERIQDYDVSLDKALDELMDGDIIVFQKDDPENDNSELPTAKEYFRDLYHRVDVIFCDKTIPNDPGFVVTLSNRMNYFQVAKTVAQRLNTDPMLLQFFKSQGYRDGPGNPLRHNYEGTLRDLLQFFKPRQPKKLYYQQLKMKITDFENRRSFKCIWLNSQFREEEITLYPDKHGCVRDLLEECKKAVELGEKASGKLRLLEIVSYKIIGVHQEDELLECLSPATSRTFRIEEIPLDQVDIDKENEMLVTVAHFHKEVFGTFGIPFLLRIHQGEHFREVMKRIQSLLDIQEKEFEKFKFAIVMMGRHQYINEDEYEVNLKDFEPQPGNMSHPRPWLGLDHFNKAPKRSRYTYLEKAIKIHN
Sequence of USP46 (P62068 whole entry): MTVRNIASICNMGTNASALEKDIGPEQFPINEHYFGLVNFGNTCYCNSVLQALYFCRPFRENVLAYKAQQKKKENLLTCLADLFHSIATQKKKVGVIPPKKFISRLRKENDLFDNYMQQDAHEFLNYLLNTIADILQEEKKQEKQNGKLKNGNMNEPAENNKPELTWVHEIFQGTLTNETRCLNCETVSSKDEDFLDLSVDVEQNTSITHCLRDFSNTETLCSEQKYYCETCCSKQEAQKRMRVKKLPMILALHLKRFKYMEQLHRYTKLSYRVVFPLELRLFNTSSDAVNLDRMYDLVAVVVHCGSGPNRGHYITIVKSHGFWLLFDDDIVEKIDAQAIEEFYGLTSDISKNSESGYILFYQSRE
Sequence of USP54 (Q70EL1 whole entry): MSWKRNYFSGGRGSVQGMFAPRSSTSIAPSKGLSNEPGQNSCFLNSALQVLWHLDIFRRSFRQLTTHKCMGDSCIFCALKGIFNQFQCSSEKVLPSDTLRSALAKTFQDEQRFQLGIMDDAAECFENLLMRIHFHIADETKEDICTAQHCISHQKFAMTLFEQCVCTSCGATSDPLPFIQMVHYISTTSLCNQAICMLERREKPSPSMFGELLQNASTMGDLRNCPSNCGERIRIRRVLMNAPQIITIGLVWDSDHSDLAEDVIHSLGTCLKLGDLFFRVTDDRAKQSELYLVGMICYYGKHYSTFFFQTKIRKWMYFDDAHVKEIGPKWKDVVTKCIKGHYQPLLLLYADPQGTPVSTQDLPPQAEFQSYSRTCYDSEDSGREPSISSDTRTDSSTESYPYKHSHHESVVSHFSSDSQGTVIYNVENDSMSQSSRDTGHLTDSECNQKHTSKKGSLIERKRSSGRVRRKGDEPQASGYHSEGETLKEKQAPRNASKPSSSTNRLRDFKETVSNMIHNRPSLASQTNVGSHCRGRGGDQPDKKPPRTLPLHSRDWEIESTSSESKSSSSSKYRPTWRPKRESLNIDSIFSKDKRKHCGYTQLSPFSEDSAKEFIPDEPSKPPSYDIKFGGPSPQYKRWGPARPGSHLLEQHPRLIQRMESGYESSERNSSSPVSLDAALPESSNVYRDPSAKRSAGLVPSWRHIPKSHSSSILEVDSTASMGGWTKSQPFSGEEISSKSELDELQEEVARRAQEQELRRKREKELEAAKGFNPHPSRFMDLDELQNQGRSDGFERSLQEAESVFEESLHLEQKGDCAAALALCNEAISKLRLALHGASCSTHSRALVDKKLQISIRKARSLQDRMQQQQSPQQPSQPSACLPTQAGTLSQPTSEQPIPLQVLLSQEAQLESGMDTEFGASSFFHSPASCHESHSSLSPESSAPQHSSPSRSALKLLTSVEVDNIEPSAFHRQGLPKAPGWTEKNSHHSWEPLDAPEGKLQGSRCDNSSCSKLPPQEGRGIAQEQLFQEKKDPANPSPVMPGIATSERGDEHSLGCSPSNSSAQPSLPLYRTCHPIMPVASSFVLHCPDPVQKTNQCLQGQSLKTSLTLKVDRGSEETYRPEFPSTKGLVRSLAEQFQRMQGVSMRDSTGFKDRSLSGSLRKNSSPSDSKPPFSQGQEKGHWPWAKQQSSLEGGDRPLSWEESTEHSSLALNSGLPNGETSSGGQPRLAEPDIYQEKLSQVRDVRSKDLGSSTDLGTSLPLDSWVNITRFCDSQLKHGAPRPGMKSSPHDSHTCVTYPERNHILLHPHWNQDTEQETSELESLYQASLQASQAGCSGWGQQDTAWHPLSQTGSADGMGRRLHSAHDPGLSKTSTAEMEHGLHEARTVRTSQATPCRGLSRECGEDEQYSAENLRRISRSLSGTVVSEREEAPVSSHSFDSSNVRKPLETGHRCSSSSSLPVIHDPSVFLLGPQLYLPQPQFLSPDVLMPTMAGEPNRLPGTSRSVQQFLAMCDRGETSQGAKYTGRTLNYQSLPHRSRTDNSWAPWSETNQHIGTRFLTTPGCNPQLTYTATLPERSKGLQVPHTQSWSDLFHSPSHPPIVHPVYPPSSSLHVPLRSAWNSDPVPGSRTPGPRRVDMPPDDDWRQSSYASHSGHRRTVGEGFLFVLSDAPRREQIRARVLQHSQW

O=C(CCl)NCCc1ccc(F)cc1
inactive: USP42 0.0996 | USP46 0.235 | USP47 -0.0571 | USP48 -0.229 | USP5 0.066 | USP54 0.699 | USP7 -0.0342 | USP8 -0.0379
